Compounds without any hit were thinned out: in the full panel of roughly 83,000, 20% have a hit.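 Growth was measured after 48 h exposure to one concentration of compound in 96-well plates. Values under 10 count as active.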 Values without a mark were called inactive. The source made the active and inactive calls.
What was measured:
Test in all cases: NCI-60 one-dose screen, 48 h (100 = growth as untreated, 0 = no growth, -100 = all killed)
DU-145 prostate = details: 10 µM unless noted
K-562 leukemia = details: 10 µM unless noted
MALME-3M melanoma = details: 10 µM unless noted
RXF 393 renal = details: 10 µM unless noted
SF-295 CNS = details: 10 µM unless noted
UACC-257 melanoma = details: 10 µM unless noted
M14 melanoma = details: 10 µM unless noted
SK-MEL-5 melanoma = details: 10 µM unless noted
UACC-62 melanoma = details: 10 µM unless noted
LOX IMVI melanoma = details: 10 µM unless noted
A498 renal = details: 10 µM unless noted
CCRF-CEM leukemia = details: 10 µM unless noted
SR leukemia = details: 10 µM
OVCAR-4 ovarian = details: 10 µM unless noted
IGROV1 ovarian = details: 10 µM
BT-549 breast = details: 10 µM
HCC-2998 colon = details: 10 µM unless noted
SK-MEL-2 melanoma = details: 10 µM unless noted
HL-60(TB) leukemia = details: 10 µM unless noted
OVCAR-3 ovarian = details: 10 µM unless noted

Row | SMILES | growth (DU-145 prostate) | growth (K-562 leukemia) | growth (MALME-3M melanoma) | growth (RXF 393 renal) | growth (SF-295 CNS) | growth (UACC-257 melanoma) | growth (M14 melanoma) | growth (SK-MEL-5 melanoma) | growth (UACC-62 melanoma) | growth (LOX IMVI melanoma) | growth (A498 renal) | growth (CCRF-CEM leukemia) | growth (SR leukemia) | growth (OVCAR-4 ovarian) | growth (IGROV1 ovarian) | growth (BT-549 breast) | growth (HCC-2998 colon) | growth (SK-MEL-2 melanoma) | growth (HL-60(TB) leukemia) | growth (OVCAR-3 ovarian)
1 | CNC(C)Cc1ccccc1 (configuration not stated) (tested in a mixture with another compound) | 108% | 88.9% | 103% | 105% | 97.7% | 109% | 103% | 99.6% | 107% | 98.7% | 92.5% | 105% | 108% | 104% | 101% | 109% | 101% | – | – | –
2 | CCOC(=O)/C(C#N)=C/c1ccc(N(CCCl)CCCl)cc1 | 98.8% | 98.6% | 99.7% | 93.3% | 43.6% | 103% | – | 97.9% | – | 92% | 95.5% | – | 30.3% | 61.5% | 48.4% | 95.3% | 105% | 99.2% | 85.2% | 108%
3 | CCOC(=O)/C=C(\C)Nc1ccc(N/C(C)=C/C(=O)OCC)c2c1Oc1ccccc1O2 | 110% | 81.7% | 107% | 0.357% (active) | 99.4% | 109% | 107% | 79.9% | 92.3% | 94.4% | 102% | 43.2% | 78.3% | 114% | – | 102% | 120% | 100% | 63.4% | 92.6%
4 | COc1cc2c(cc1OC)CN(C)C(C)C2 (configuration not stated) | 109% | 101% | 95.9% | 118% | 99% | 104% | 100% | 101% | 89.4% | 95.1% | 84% | 100% | 101% | 103% | 111% | 115% | 97.5% | 100% | 87.9% | –
5 | C[C@]12CC[C@@H]3C4=C(CC[C@H]3[C@@H]1CC[C@@H]2O)CC(=O)CC4 | 116% | 96.9% | 116% | 100% | 102% | 92.8% | – | 59% | – | 90.2% | 90.6% | 96.3% | 97.5% | 111% | 121% | 122% | 104% | 127% | 99.5% | 113%
6 | O=CC(Br)C(Br)c1ccccc1 (configuration not stated) | 77% | 41.2% | 82.6% | 86.8% | 97.9% | 93.8% | 91.8% | 89.9% | – | 56.2% | 102% | -1.8% (active) | 16.1% | 104% | 74.8% | 99.7% | 106% | 112% | 26.3% | 33.3%
7 | CCCCNCCc1ccccn1 | 113% | 90.4% | 101% | 113% | 100% | 94.5% | 99.6% | 111% | 109% | 97.1% | 95.5% | 92.4% | 101% | 106% | 116% | 98.2% | 114% | 87.3% | 99.1% | 106%
8 | O=[As]c1ccc(C(=O)c2ccc(Oc3ccccc3)cc2)cc1 (configuration not stated) | -94% (active) | -17.8% (active) | -66.2% (active) | -100% (active) | -65.1% (active) | -99.4% (active) | -94.1% (active) | -100% (active) | -98.1% (active) | -91.2% (active) | -97.7% (active) | -33.1% (active) | -23.9% (active) | -91.2% (active) | -54.1% (active) | -98.8% (active) | -93.9% (active) | -95.2% (active) | -23.4% (active) | -93.9% (active)
9 | CCN(CC)c1ccc(C=C2C(=O)NC(=S)NC2=O)cc1 | 98.8% | 78% | 123% | -22.3% (active) | 99.3% | 91.3% | – | 93.4% | 85.9% | 80% | 97.5% | 38.9% | -50.8% (active) | 90.9% | 100% | 98.5% | 96.8% | 98.1% | 42.7% | 80.6%
10 | O=[N+]([O-])c1ccccc1N1CCNCC1 | 108% | 91.7% | 89% | 121% | 104% | 94.4% | 97.8% | 102% | 95.8% | 95.8% | 97.6% | 112% | 88.5% | 99.4% | 85% | 111% | 100% | 106% | 80.1% | 101%
11 | O=C1NC(=O)C(CN2C(=O)C3(c4ccccc42)[C@H](Cl)C(=O)N3c2ccccc2)C(=O)N1 (some centres not stated) | 102% | 65.5% | 95.4% | 65.5% | 91.5% | – | – | 78.6% | – | 50.2% | 105% | 54.4% | 15.2% | 97.6% | 49.4% | 72.3% | 83.9% | 76.6% | 85.4% | –
12 | CC(=O)O[C@H]1CC[C@H]2[C@@H]3CC[C@H]4CC=C(C)C[C@]4(C)[C@H]3CC[C@]12C | 106% | – | 106% | 111% | 103% | 111% | 101% | – | 98.5% | 102% | 104% | 108% | – | 104% | 107% | 107% | 111% | 110% | 89.9% | 102%
13 | O=C1NC(=O)C(Cc2ccccc2)(Cc2ccccc2)C(=O)N1 | 115% | 86.7% | – | 113% | 105% | 108% | 103% | 109% | 95.1% | 90.4% | 104% | 101% | 99.6% | 95.7% | 114% | 118% | 104% | 104% | 89.4% | 119%
14 | CCCCN(CCCC)CC(O)c1ccccc1 (configuration not stated) | 113% | 103% | – | 116% | 103% | 106% | – | 118% | 105% | 103% | 82.6% | 99.8% | 102% | 95.4% | 115% | 124% | 102% | 115% | 111% | 108%
15 | C[CH2][Sn]([CH2]C)([CH2]C)[NH]S(=O)(=O)c1ccc(C)cc1 | 113% | 116% | 110% | 123% | 104% | 105% | 108% | 110% | 100% | 92.3% | 68% | 108% | 99.7% | 103% | 111% | – | 99.9% | 119% | 104% | 113%
16 | CC12CCC(=O)C=C1CCC1C2CCC2(C)C(C(=O)COC(=O)Cc3ccc(N(CCCl)CCCl)cc3)CCC12 (configuration not stated) | 109% | 77.5% | 168% | – | 74.5% | – | 104% | 85% | 66.3% | 86.4% | 69.8% | 26.7% | -2.48% (active) | 91% | – | – | -28.3% (active) | 20.6% | 26.7% | 107%
17 | CC(=O)C1C(=O)N(C)C(=O)N(C)C1=O | 111% | 108% | 114% | 107% | – | 98.6% | 110% | 99.7% | 110% | 107% | 83.2% | 97.2% | 96.5% | 105% | 113% | 106% | 112% | 108% | 104% | 112%
